Experimental findings from PubChem BioAssay are described below.

Experiment [1] can be described thus: antimalarial activity against Dd2 strain (AID 2302;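 active = growth inhibition above 50% at the single 2 µM test dose, taken to imply half-maximal potency below 2 µM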;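 note: 0% = DMSO untreated growth and 100% = chloroquine plus artemisinin killed control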). The note with it: P. falciparum Dd2 in RBCs, LDH growth readout, 72 h; at 2 µM; stronger effect = higher value.
Experiment [2] is described as follows: human hepatoma cell viability loss – ATP luminescence, cytotoxicity control for P. falciparum antimalarial project, primary screen (AID 2303;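 active = inhibition above 50%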;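 note: 0% = DMSO wells and 100% = digitonin-killed cells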). The note with it: HepG2 viability, 24-48 h, at 10 µM, stronger effect = higher value.
Experiment [3] deals with L-lactate dehydrogenase (Plasmodium falciparum (isolate CDC / Honduras)) (UniProt Q27743). Kind of experiment: PfLDH activity inhibition – cell lysate, 3D7 strain, counter-screen for P. falciparum growth inhibition project (AID 2304).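 Note: 0% = vehicle and 100% = reference inhibitor.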 The note with it: P. falciparum 3D7 crude extract, LDH APAD/NBT absorbance; at 2 µM; stronger effect = higher value. In general terms: A counterscreen serves to expose hits that act by an unwanted route or on another target.

A short description of experiment [4]: inhibition of 3D7 malaria parasite growth – strain 3D7 (AID 2306).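 Note: 0% = DMSO wells and 100% = chloroquine plus artemisinin control wells.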 Particulars: P. falciparum 3D7 erythrocytic growth, LDH absorbance, 72 h; at 2 µM; stronger effect = higher value.
The target in experiment [5] is Calcium-dependent protein kinase 1 (Plasmodium falciparum (isolate 3D7)) (UniProt P62344). In words: PfCDPK1 kinase inhibitors, biochemical, TCAMS library (AID 1159585; cut-off not given, nearly all actives have IC50 up to about 0.98 µM;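 note: inhibitors leave more ATP so luminescence rises with inhibition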). Particulars: recombinant PfCDPK1, Kinase-Glo ATP depletion luminescence.
In experiment [6] the target is Plasmodium falciparum protein kinase 6 (PK6, PF3D7_1337100) (UniProt Q8IDW1). In words: PfPK6 kinase inhibitors, biochemical, TCAMS library (AID 1159586). The note with it: recombinant PfPK6, Kinase-Glo ATP depletion luminescence.
Experiment [7] deals with Protein kinase 7 (PK7), Plasmodium falciparum 3D7 (PF3D7_0213400) (UniProt Q7YTF7). Kind of experiment: inhibition of Plasmodium PK7 catalytic activity – biochemical, TCAMS antimalarial set, Kinase-Glo luminescence (AID 1159587). Particulars: recombinant PfPK7, Kinase-Glo ATP depletion luminescence. On the technique in general: Kinase-Glo reads ATP consumption through a luciferase reaction.

Experiment [8] has as its target Calcium-dependent protein kinase 4 (Plasmodium falciparum (isolate 3D7)) (UniProt Q8IBS5). Kind of experiment: PfCDPK4 kinase inhibitors, biochemical, TCAMS library (AID 1159588; cut-off not given, nearly all actives have IC50 up to about 0.91 µM). The note with it: recombinant PfCDPK4, Kinase-Glo ATP depletion luminescence.

Unmarked numbers belong to inactive results. For some of these results: Entries with a potency or affinity are not part of this list. Calls of active or inactive are those of the source. Unless noted, the rule behind the calls is not given here.

Chain of L-lactate dehydrogenase (Plasmodium falciparum (isolate CDC / Honduras)) (Q27743 whole entry, looked up): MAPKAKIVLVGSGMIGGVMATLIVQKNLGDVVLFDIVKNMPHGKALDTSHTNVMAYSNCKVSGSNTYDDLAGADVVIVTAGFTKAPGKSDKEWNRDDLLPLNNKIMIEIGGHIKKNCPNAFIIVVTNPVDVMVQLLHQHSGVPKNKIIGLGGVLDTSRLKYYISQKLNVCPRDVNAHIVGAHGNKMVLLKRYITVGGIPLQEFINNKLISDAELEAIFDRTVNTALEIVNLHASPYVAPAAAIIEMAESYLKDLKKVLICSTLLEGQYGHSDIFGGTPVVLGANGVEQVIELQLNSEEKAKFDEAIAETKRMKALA
Chain of Protein kinase 7 (PK7), Plasmodium falciparum 3D7 (PF3D7_0213400) (Q7YTF7 1-343): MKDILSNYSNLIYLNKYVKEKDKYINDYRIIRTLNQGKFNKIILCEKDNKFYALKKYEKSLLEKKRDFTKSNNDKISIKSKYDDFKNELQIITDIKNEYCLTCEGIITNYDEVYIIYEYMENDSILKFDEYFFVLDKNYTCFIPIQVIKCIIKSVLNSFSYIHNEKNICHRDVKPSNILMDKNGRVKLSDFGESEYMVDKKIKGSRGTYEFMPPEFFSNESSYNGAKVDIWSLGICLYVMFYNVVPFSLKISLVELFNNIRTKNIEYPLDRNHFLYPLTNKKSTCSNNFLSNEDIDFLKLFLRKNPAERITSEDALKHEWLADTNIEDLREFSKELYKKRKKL
Chain of Calcium-dependent protein kinase 1 (Plasmodium falciparum (isolate 3D7)) (P62344 whole entry, looked up): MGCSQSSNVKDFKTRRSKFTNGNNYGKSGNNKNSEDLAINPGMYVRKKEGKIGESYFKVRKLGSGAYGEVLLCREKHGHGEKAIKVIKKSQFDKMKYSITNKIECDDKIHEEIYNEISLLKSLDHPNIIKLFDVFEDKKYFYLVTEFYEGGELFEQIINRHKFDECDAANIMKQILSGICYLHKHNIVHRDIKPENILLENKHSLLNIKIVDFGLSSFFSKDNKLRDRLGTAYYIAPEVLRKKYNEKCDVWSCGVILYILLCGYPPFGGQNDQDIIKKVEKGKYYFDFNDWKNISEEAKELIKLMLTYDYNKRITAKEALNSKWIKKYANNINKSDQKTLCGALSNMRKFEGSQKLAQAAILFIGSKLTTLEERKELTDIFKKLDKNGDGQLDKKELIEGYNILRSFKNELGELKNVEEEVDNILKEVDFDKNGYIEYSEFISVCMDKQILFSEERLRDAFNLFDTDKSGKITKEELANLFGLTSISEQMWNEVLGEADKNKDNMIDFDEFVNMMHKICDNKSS
Chain of Calcium-dependent protein kinase 4 (Plasmodium falciparum (isolate 3D7)) (Q8IBS5 whole entry, looked up): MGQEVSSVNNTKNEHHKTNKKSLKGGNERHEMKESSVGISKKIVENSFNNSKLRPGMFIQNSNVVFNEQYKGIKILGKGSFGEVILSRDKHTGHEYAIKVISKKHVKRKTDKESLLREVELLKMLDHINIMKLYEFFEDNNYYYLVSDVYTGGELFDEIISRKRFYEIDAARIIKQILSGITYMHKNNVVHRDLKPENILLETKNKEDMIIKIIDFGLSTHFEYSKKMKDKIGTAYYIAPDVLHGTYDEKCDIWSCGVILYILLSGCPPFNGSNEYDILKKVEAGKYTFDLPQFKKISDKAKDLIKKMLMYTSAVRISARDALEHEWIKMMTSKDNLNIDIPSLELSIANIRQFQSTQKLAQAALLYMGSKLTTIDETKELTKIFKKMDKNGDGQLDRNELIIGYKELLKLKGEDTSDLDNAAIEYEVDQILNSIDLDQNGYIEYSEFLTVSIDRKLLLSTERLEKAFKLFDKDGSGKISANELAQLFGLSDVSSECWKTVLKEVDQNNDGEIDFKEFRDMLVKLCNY
Chain of Plasmodium falciparum protein kinase 6 (PK6, PF3D7_1337100) (Q8IDW1 1-305): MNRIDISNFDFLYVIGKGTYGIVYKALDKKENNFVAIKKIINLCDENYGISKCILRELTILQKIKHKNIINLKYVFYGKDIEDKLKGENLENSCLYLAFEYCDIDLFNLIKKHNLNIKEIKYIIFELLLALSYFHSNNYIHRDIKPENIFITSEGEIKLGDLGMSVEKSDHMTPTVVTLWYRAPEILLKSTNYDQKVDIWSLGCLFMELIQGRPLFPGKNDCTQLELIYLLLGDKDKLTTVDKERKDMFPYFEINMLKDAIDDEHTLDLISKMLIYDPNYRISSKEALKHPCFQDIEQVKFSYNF

What is called inhibition is the drop in the measured response relative to a control, in per cent. On to `O=S(=O)(c1cccc(Br)c1)N1CCCCC(c2ccc(C(F)(F)F)cc2)=N1`, for which the growth inhibition in experiment [1] is 92% (active); in experiment [4] it was 91% (active). The inhibition in experiment [2] is 30%; in experiment [3], -4%. In addition, the outcome in experiment [5], in experiment [6], in experiment [7] and in experiment [8] was inactive.

Consider `COc1ccccc1-c1ccc2nnc(SCC(=O)Nc3ccc4c(c3)OCCO4)n2n1`, for which the results for the growth inhibition in experiment [1] and in experiment [4] were 5% and 99% (active), respectively. Moreover, the inhibition in experiment [2] was 9%; in experiment [3], -7%. The outcome in experiment [5], in experiment [6], in experiment [7] and in experiment [8] was inactive.

Consider `Cc1cccc(-n2c(Nc3ccc(C)c(Cl)c3)nc3ccc(S(=O)(=O)NC(C)C(C)C)cc32)c1` (stereo not given), for which the growth inhibition in experiment [1] and in experiment [4] was 97% (active) in each case. Further, the inhibition is -9% in experiment [2] and 4% in experiment [3]. Moreover, the result in experiment [5], in experiment [6], in experiment [7] and in experiment [8] was inactive.

In the case of `Cc1nnsc1C(=O)Nc1cccc(-c2csc(-c3nc4ccccc4[nH]3)c2)c1`, the growth inhibition was 50% (active) in experiment [1] and 94% (active) in experiment [4]. In addition, the inhibition is 51% (active) in experiment [2] and 8% in experiment [3]. Besides, the result in experiment [5], in experiment [6], in experiment [7] and in experiment [8] was inactive.

`COc1cc2nc(N3CCC(CNC(=O)c4ccc(-c5ccc(O)cc5)cc4)CC3)nc(N)c2cc1OC`: the figures for the growth inhibition in experiment [1] and in experiment [4] were 78% (active) and 102% (active), respectively. The results for the inhibition in experiment [2] and in experiment [3] were 34% and -2%, respectively. In addition, the outcome in experiment [5], in experiment [6], in experiment [7] and in experiment [8] was inactive.

For `O=C(Nc1ccc(F)c([N+](=O)[O-])c1)Nc1cc(C(F)(F)F)ccc1Cl`, the growth inhibition in experiment [1] was 86% (active); in experiment [4], 101% (active). The inhibition is 5% in experiment [2] and 0% in experiment [3]. Besides, the result in experiment [5], in experiment [6], in experiment [7] and in experiment [8] was inactive.

Consider `CC[C@H](NC(=O)c1c(CN2CCC(N3CCCCC3)CC2)c(-c2ccccc2)nc2cc(O)ccc12)c1ccccc1`, for which the growth inhibition in experiment [1] was 13%; in experiment [4] it was 94% (active). Also, the inhibition in experiment [2] is 15%; in experiment [3], 2%. The result in experiment [5], in experiment [6], in experiment [7] and in experiment [8] was inactive.

Consider `Oc1ccc(CCNc2nc(NCc3ccc4cc(Cl)ccc4c3)nc(N3CCNCC3)n2)cc1`, for which the growth inhibition in experiment [1] is 38%; in experiment [4], 92% (active). The inhibition is 14% in experiment [2] and -3% in experiment [3]. The result in experiment [5], in experiment [6], in experiment [7] and in experiment [8] was inactive.

As to `N#Cc1ccc(N[C@@H](CC2CCCCC2)C(=O)Nc2ccc(-c3ccccc3)cc2)c2ccccc12`, the growth inhibition in experiment [1] is 99% (active); in experiment [4], 100% (active). Besides, the inhibition in experiment [2] is 34%; in experiment [3] it was -8%. The result in experiment [5], in experiment [6], in experiment [7] and in experiment [8] was inactive.

Take `CC1(C)N=C(N)N=C(N)N1O`: the growth inhibition in experiment [1] was 1%; in experiment [4], 93% (active). In addition, the inhibition in experiment [2] was 7%; in experiment [3] it was -5%. The outcome in experiment [5], in experiment [6], in experiment [7] and in experiment [8] was inactive.

For `CN1CCCN(Cc2cccc(-c3cccc(NC(=O)c4ccc(C#N)cc4)c3)c2)CC1`, the growth inhibition in experiment [1] was 4%; in experiment [4], 89% (active). Besides, the inhibition was 7% in experiment [2] and 1% in experiment [3]. Moreover, the outcome in experiment [5], in experiment [6], in experiment [7] and in experiment [8] was inactive.

Regarding `CC(=O)Nc1ccc(-c2nc3ccc(-c4nc5ccc(NC(C)=O)cc5[nH]4)cc3[nH]2)cc1`, the growth inhibition in experiment [1] and in experiment [4] was 99% (active) in each case. In addition, the inhibition in experiment [2] is -13%; in experiment [3] it was -2%. The outcome in experiment [5], in experiment [6], in experiment [7] and in experiment [8] was inactive.

For `Cc1cc(C(F)(F)F)n2nc(C(=O)N(Cc3cncn3Cc3ccccc3F)CC3CC3)cc2n1`, the growth inhibition in experiment [1] and in experiment [4] was 100% (active) in each case. Further, the inhibition in experiment [2] is -5%; in experiment [3], 1%. Moreover, the outcome in experiment [5], in experiment [6], in experiment [7] and in experiment [8] was inactive.

Take `NC(=O)C1CCN(Cc2ccc(-c3cccc(-c4nc5ccc(F)cc5[nH]4)c3)cc2)CC1`: the growth inhibition in experiment [1] was 3%; in experiment [4], 90% (active). Further, the inhibition in experiment [2] was 10%; in experiment [3], -8%. In addition, the result in experiment [5], in experiment [6], in experiment [7] and in experiment [8] was inactive.

On to `CCN(CC)C(=NCCCCCCN=C(/N=C(/N)Nc1ccc(C)cc1)N(CC)CC)/N=C(/N)Nc1ccc(C)cc1`, for which the growth inhibition in experiment [1] is 98% (active); in experiment [4], 97% (active). Besides, the inhibition was 10% in experiment [2] and -3% in experiment [3]. Also, the result in experiment [5], in experiment [6], in experiment [7] and in experiment [8] was inactive.

On to `Cc1nn(CC(C)C)c2sc(C(=O)N3CCN(S(=O)(=O)c4ccc(C#N)cc4)CC3)cc12`, for which the growth inhibition in experiment [1] and in experiment [4] was 99% (active) in each case. Further, the inhibition in experiment [2] is 14%; in experiment [3], -2%. Further, the result in experiment [5], in experiment [6], in experiment [7] and in experiment [8] was inactive.

For the compound `CC(C)CCN1CCC(Oc2cccc(NC(=O)c3ccc(C(F)(F)F)cc3)c2)CC1`, the growth inhibition in experiment [1] is 6%; in experiment [4], 98% (active). In addition, the inhibition in experiment [2] is 39%; in experiment [3], -2%. For the same compound, the outcome in experiment [5], in experiment [6], in experiment [7] and in experiment [8] was inactive.

For `O=C(C=Cc1ccc(Cl)c(Cl)c1)NCCCCCN1CCC(CCNC(=O)C(c2ccccc2)c2ccccc2)CC1`, the growth inhibition was 43% in experiment [1] and 90% (active) in experiment [4]. In addition, the inhibition in experiment [2] was 61% (active); in experiment [3] it was 4%. The outcome in experiment [5], in experiment [6], in experiment [7] and in experiment [8] was inactive.

Consider `CCN(CC)CCN(Cc1ccc(-c2ccc(C(F)(F)F)cc2)cc1)C(=O)Cn1c(SCc2ccc(F)cc2)nc(=O)c2sccc21`, for which the growth inhibition is 65% (active) in experiment [1] and 101% (active) in experiment [4]. Moreover, the inhibition is 51% (active) in experiment [2] and -1% in experiment [3]. Further, the outcome in experiment [5], in experiment [6], in experiment [7] and in experiment [8] was inactive.

Consider `Cc1cc(N2CCCC2)nc(Nc2ccc(NC(=O)c3cccc(F)c3)cc2)n1`, for which the values for the growth inhibition in experiment [1] and in experiment [4] were 28% and 97% (active), respectively. In addition, the values for the inhibition in experiment [2] and in experiment [3] were 39% and -3%, respectively. For the same compound, the outcome in experiment [5], in experiment [6], in experiment [7] and in experiment [8] was inactive.
